From PubChem BioAssay (EPA / NIEHS)
Inconclusive results are not listed. The source made the active and inactive calls. How the source made its calls: active means hit-call score of the fitted dose curve at least 0.9, where 1 is the maximum; inconclusive means response in the unintended direction; inactive means score below 0.9.

Experiment: CCTE_Deisenroth_AIME_384WELL_CTox_Inactive: Cytotoxicity Assessment (CTOX) in CCTE's 384-well Estrogen Receptor Transactivation Assay without AIME metabolic competence (metabolism negative), Deisenroth Lab (AID 2284039);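 further: cell viability via live-cell protease substrate cleaved to fluorescent probe; cells exposed 24 h to medium preincubated 2 h with alginate-water beads without S9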
Experimental: CCTE_Deisenroth_AIME_384WELL (AIME metabolism assay) is a cell-based, single-readout assay that uses VM7Luc4E2, a human mammary gland/breast cell line, with measurements taken at 24 hour after chemical dosing in a 384-well plate.CCTE_Deisenroth_AIME_384WELL_CTox_Inactive is one of four assay components measured or calculated from the CCTE_Deisenroth_AIME_384WELL assay. It is designed to make measurements of a protease substrate, a type of viability indicator, as detected with substrate cleavage to a fluorescent probe in living cells.CCTE_Deisenroth_AIME_384WELL_CTox_Inactive is a component of the CCTE_Deisenroth_AIME_384WELL assay that measures the effect of retroftting the VM7Luc ERTA assay with the Alginate Immobolization of Metabolic Enzymes (AIME) metabolism method. AIME is optimized to impart phase I hepatic metabolism using phenobarbital/beta-naphthoflavone induced hepatic S9 from male Sprague Dawley rats. Parent chemicals are incubated for 2 hours in the AIME assay prior to transfer to the VM7Luc ERTA assay plate. […] This endpoint evaluates cytotoxicity in metabolism negative mode. Using a type of flourescent probe in VM7Luc cells, loss-of-signal activity can be used to understand loss of viability. This assay endpoint, CCTE_Deisenroth_AIME_384WELL_CTox_Inactive, was analyzed with bidirectional fitting in the ERTA assay.
The AIME procedure consists of a preparative "pre-stamping" step using a barium chloride/poly-L-lysine (PLL) solution followed by "stamping" the lid in alginate-hepatic S9 (metabolism positive) or alginate-water (metabolism negative) to form microspheres. Once stamping is completed, the AIME lids are placed in duplicate microplates (metabolism positive or negative) containing chemical solutions and incubated for two hours to facilitate metabolic reactions. The conditioned medium, containing parent chemical or metabolites, is then transferred to the cell-based VM7Luc Estrogen Receptor Transactivation Assay (ERTA) for 24 hours. A typical experimental design tests a 10-point concentration series (0.002 - 200 uM) for 8 compounds (96-well format)1 or 32 compounds (384-well format)2 in single technical replicate. AIME assay controls include trans-stilbene (bioactivated control) and ethylparaben (bioinactivated control). ERTA assay plate controls include 17-beta estradiol (positive control) and DMSO (solvent control). Experiments typically comprise a minimum of four experimental replicates (n=4).

Compound	outcome	AC50
CCCOC(=O)NCCCN(C)C	inactive	–
Cc1nn(C)c(Oc2ccccc2)c1C=NOCc1ccc(C(=O)OC(C)(C)C)cc1	inactive	–
c1ccc2[nH]c(-c3cscn3)nc2c1	inactive	–
CCOC(=O)COc1cc(-n2ncc(C(F)(F)F)c(C)c2=O)c(F)cc1Cl	inactive	–
CC(=O)[C@H]1CC[C@H]2[C@@H]3CCC4=CC(=O)CC[C@]4(C)[C@H]3CC[C@]12C	–	27.4 µM (active)
CSC(=O)c1cccc2nnsc12	inactive	–
O=C(O)c1ccccc1	inactive	–
c1ccc(Nc2ccccc2)cc1	inactive	–
O=C(c1ccc(O)cc1O)c1ccc(O)cc1O	inactive	–
CCCCOC(=O)C(C)Oc1ccc(Oc2ccc(C(F)(F)F)cn2)cc1 (stereo not given)	inactive	–
